In PubChem BioAssay (EPA / NIEHS):
Records with an inconclusive call do not appear. The source made the active and inactive calls. Rule for the calls: active = hit-call score of the fitted dose curve at least 0.9, where 1 is the maximum; inconclusive = response in the unintended direction; inactive = score below 0.9.

assay: CCTE_Simmons_CellTiterGLO_HEK293T: Viability Assessment in CCTE's Assays for Thyroperoxidase (TPO) Inhibition, Simmons Lab (AID 2283665);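 for AC50: cells exposed to compound for 24 h before readout; actives reduce ATP signal below DMSO vehicle meaning cytotoxicity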
Experimental: CCTE_Simmons_CellTiterGLO_HEK293T is a cell-based, single-readout assay that uses HEK293T, a human kidney cell line, with measurements taken at 24 hours after chemical dosing in a 384-well plate.CCTE_Simmons_CellTiterGLO_HEK293T is the assay component measured from the CCTE_Simmons_CellTiterGLO_HEK293T assay. It is designed to make measurements of ATP content, a form of viability reporter, as detected with bioluminescence signals by Luciferase-coupled ATP quantitation technology. This is a secondary cytotoxicity assay to CCTE_Simmons_AUR_TPO to estimate a cellular tolerance limit.Data from the assay component CCTE_Simmons_CellTiterGLO_HEK293T was analyzed at the endpoint, CCTE_Simmons_CellTiterGLO_HEK293T, in the positive analysis fitting direction relative to DMSO as the negative control and baseline of activity. Using a type of viability reporter, measures of ATP content for loss-of-signal activity can be used to understand the viability. This assay was run in parallel with aeid 1508 as a means of indicating the range of chemical cytotoxicity or reactivity. To generalize the intended target to other relatable targets, this assay endpoint is annotated to the cell cycle intended target family, where the subfamily is cytotoxicity.
Human HEK293T cells (GenHunter; Nashville, Tennessee) were seeded overnight in 384-well, solid white assay plates (Greiner, BioExpress) at a density of 10 000 cells per well in 65 ul Dulbecco's Modified Eagle Medium (Life Technologies; Carlsbad, California) supplemented with 1% fetal bovine serum (HyClone; Logan, Utah). Test compounds were administered using the HDRT as described earlier to achieve a 0.5% final DMSO concentration. Cells were then incubated at 37C for 24 hr in a humidified 5% CO2 incubator. Cell Titer Glo (Promega; Madison, WI) reagent (25 ul) was then added by the BioTek MicroFlo and microplates were incubated at room temperature in the dark for 20min. Plates were read on a plate reader (FLUOStar Optima) using an endpoint luminescence protocol (top read). Three biological replicates of technical singles were run for every chemical concentration tested. A titrated range of DCNQ served as a positive control on each plate of the cytotoxicity screening assay.Test chemicals were administered as a titrated series of 8 concentrations from 5 nM up to 87.5 uM [final] for 24 hours prior to single endpoint detection. Three biological replicates of technical singles were run for every chemical concentration tested. Dimethylsulfoxide [DMSO] was used as the vehicle control. Dichlone [DCNQ] was used as the positive control and was administered as a titrated series of 8 concentrations from 1 nM up to 100 uM [final].

SMILES | AC50 | outcome
CCCCCCCCCCCCCC[P+](CCCC)(CCCC)CCCC | 4.44 µM (active) | –
CC(C)OC=O | – | inactive
Cc1ccc(O)cn1 | – | inactive
O=c1cccc[nH]1 | – | inactive
CCN=C1C=CC(=C(c2ccc(N(CC)CC)cc2)c2ccc(N(CC)CC)cc2)c2ccccc21 | 1.72 µM (active) | –
O=C(c1ccccc1)c1ccc(O)cc1O | – | inactive
C[C@]12CC[C@H]3C(=CCc4cc(O)ccc43)[C@@H]1CCC2=O | 87.7 µM (active) | –
CCCCCCCCCc1ccc(OCCO)cc1 | 79.6 µM (active) | –
CCCCCCCCCCCCC[N+](C)(C)Cc1ccccc1 | 9.42 µM (active) | –
O=c1[nH]cccc1O | – | inactive
Cc1ccc(O)c(-n2nc3ccccc3n2)c1 | 21 µM (active) | –
CCCCCCCC/C=C\CCCCCCCC(=O)N(C)CC(=O)O | 24.4 µM (active) | –
